# Records with an inconclusive call do not appear. A call without a number means that no potency is given here. Calls of active or inactive are those of the source. Calls follow the shape of the dose curve; as a rule, active = well fitted curve in the direction sought with a large enough effect; inconclusive = small, poorly fitted or top-dose-only effect, or another doubt; inactive = no such curve, though single readings can be large; an effect the other way counts as inactive or inconclusive.
# Experiments:
# [1] = biological target: Metallo-beta-lactamase type 2 (Klebsiella pneumoniae) (UniProt C7C422); test: qHTS to identify inhibitors of the New Delhi Metallo-beta-lactamase (NDM): assay validation screen against the NCATS LOPAC Collection (AID 1794843);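 also: nitrocefin turnover by NDM-1 measured as 485 nm absorbance at plateau; series mostly up to about 38 µM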
# Metallo-beta-lactamase type 2 (Klebsiella pneumoniae), sequence (C7C422 whole entry, looked up): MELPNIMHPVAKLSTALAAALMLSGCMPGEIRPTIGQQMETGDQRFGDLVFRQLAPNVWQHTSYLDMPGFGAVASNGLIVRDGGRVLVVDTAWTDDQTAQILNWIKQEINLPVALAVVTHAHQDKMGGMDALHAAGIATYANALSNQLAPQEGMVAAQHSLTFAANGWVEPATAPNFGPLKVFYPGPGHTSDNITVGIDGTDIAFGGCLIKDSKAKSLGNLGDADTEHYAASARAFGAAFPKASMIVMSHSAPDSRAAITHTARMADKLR
# Outline: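 NDM-1 at 2 nM final in 50 mM HEPES pH 7.0 with 1 uM ZnSO4 and 0.01% Tween20 was preincubated with library compounds in DMSO. Nitrocefin (50 uM stock) was then added, and absorbance at 485 nm was read at the kinetic plateau.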
# [2] = biological target: Glutathione peroxidase 1 (Homo sapiens) (UniProt P07203); test: Primary qHTS Assay for Inhibitors of Recombinant Selenoprotein Glutathione Peroxidase 1 (GPX1) (AID 1845191); also: nearly all actives have a fitted effect of over 65% in size
# Glutathione peroxidase 1 (Homo sapiens), sequence (P07203 whole entry, looked up): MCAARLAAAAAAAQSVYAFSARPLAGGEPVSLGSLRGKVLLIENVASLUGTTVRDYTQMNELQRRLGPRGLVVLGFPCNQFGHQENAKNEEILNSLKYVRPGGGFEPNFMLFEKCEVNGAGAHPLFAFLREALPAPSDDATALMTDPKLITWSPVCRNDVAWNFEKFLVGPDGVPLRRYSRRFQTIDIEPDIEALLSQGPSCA
# Outline: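 GR-coupled readout: NADPH consumption tracked by fluorescence, ex 340/em 450 nm, at t=0 and after 15 min at RT. Final mix 10 nM GPX1, 1 mM GSH, 0.5 mM CHP, 0.5 mM NADPH, 100 nM GR, 0.01% BSA, following 30 min enzyme–compound preincubation.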
# [3] = biological target: Phospholipid hydroperoxide glutathione peroxidase GPX4 (Homo sapiens) (UniProt P36969); test: Primary qHTS Assay for Inhibitors of Recombinant Selenoprotein Glutathione Peroxidase 4 (GPX4) (AID 1845192); also: nearly all actives have a fitted effect of over 65% in size
# Phospholipid hydroperoxide glutathione peroxidase GPX4 (Homo sapiens), sequence (P36969 whole entry, looked up): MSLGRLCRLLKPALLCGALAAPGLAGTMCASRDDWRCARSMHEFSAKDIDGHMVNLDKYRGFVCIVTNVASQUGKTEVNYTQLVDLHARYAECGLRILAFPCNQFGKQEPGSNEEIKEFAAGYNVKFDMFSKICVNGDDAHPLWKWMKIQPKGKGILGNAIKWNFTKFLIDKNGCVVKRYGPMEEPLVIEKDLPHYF
# Outline: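 Steps: GPX4 plus compound, 30 min RT; add GR/GSH/NADPH master mix; start with cumene hydroperoxide; read 340/450 nm fluorescence at 0 and 15 min. Finals were 200 nM GPX4, 1 mM GSH, 0.5 mM CHP, 0.5 mM NADPH, 100 nM GR.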
# [4] = biological target: Luciferin 4-monooxygenase (Photinus pyralis) (UniProt P08659); test: Primary firefly luciferase (FLuc) qHTS assay for identification of artifact compounds. (AID 1845220); also: nearly all actives have a fitted effect of over 60% in size; also: potency is read from the fitted curve at half-maximal effect
# Outline: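 Titrated compounds were incubated 15 min at RT, protected from light, with luciferin and ATP at 10 uM; reaction started with 10 nM FLuc, luminescence imaged at 5 min, and concentration-response fitted by Hill equation.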
# [5] = Primary fluorescence-based thiol-reactive (MSTI) qHTS assay for identification of artifact compounds. (AID 1845221);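 also: series mostly up to about 54 µM; thiol-reactive compounds lower the probe fluorescence signal; nearly all actives have a fitted effect of over 65% in size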
# Outline: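 First, 4 uM MSTI in 2% DMSO/PBS pH 7.4 was dispensed; next, compounds were added; then plates sat 1 h at room temperature without light. Finally, emission at 598 nm was recorded.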
# [6] = test system: Nanoluciferase (engineered Oplophorus gracilirostris luciferase); test: Primary Nanoluciferase (NLuc) qHTS assay for identification of artifact compounds. (AID 1845222); also: potency is read from the fitted curve at half-maximal effect
# Outline: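 qHTS format, against NLuc in S16 cell-conditioned medium. Nano-Glo substrate 1:100 was added after 15 min at room temperature. Luminescence was taken after a further 5 min.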
# [7] = Primary redox qHTS assay for identification of artifact compounds. (AID 1845223)
# Outline: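 Redox-cycling detection via DTT (250 uM final) oxidation coupled to Amplex Red (25 uM)/HRP (250 mU/mL) in HBSS. 15 min preincubation plus 30 min after DTT, room temperature. Ex/Em 525/598 nm; 4-parameter Hill fit against DMSO and 10 uM DA3003.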
smiles,measurement,setting,value
CC(=O)/C=C1\C(=O)N(C)c2ccccc21,Potency,[1],inactive
same,Potency,[2],inactive
same,Potency,[3],inactive
NC[C@H]1O[C@@H](n2cnc3c(N)ncnc32)[C@H](O)[C@@H]1O,Potency,[1],inactive
same,Potency,[2],inactive
same,Potency,[3],inactive
Fc1ccc2[nH]c(CN3CCN(c4ccccn4)CC3)cc2c1,Potency,[1],inactive
same,Potency,[2],inactive
same,Potency,[3],inactive
same,Potency,[4],inactive
same,outcome,[5],inactive
same,Potency,[6],inactive
same,outcome,[7],inactive
CN1CCc2cc(NC(=O)Nc3cccnc3)ccc21,Potency,[1],inactive
same,Potency,[2],inactive
same,Potency,[3],inactive
CN(CCCOc1ccc(Cc2ccccc2)cc1)CCC(=O)O,Potency,[1],inactive
same,Potency,[2],inactive
same,Potency,[3],inactive
same,Potency,[4],inactive
same,outcome,[5],inactive
same,Potency,[6],inactive
Nc1cc(-c2ccncc2)c[nH]c1=O,Potency,[2],inactive
O=C(O)CCCC[C@@H]1CCSS1,Potency,[1],inactive
same,Potency,[3],inactive
O=C1NC(=O)/C(=C/c2ccc3nccnc3c2)S1,Potency,[1],inactive
same,Potency,[2],inactive
same,Potency,[3],inactive
O=C(NOCC1CC1)c1cc(Br)c(F)c(F)c1Nc1ccc(I)cc1Cl,Potency,[1],inactive
same,Potency,[2],inactive
same,Potency,[3],inactive
Fc1cccc(/C=N/N=C/c2cccc(F)c2)c1,Potency,[1],inactive
same,Potency,[2],inactive
same,Potency,[3],inactive
CSc1ccccc1N1CCN(CCCCCC(=O)NC2CCCc3ccccc32)CC1 (configuration not stated),Potency,[2],inactive
CCCCCC[C@@H](O)C/C=C\CCCCCCCC(=O)O,Potency,[2],inactive
Cc1c(Nc2ncccc2C(=O)O)cccc1C(F)(F)F,Potency,[2],inactive
C=CC(C)=C[C@@]1(C)SC(=O)C(C)=C1O,Potency,[1],inactive
same,Potency,[3],inactive
[O-][n+]1ccccc1SSc1cccc[n+]1[O-],Potency,[2],inactive
NS(=O)(=O)c1ccc(-n2nc(C(F)(F)F)cc2-c2ccc(Cl)cc2)cc1,Potency,[1],inactive
same,Potency,[2],inactive
same,Potency,[3],inactive
same,Potency,[4],inactive
same,outcome,[5],inactive
same,Potency,[6],inactive
same,outcome,[7],inactive
O=C1NC(=O)/C(=C/c2ccc(-c3ccc(F)cc3O)o2)S1,Potency,[1],inactive
same,Potency,[3],inactive
COc1ccc2c(c1)CCC1C2CC[C@@]2(C)C1CC[C@@H]2NCCCCCCN1C(=O)CCC1=O (some centres not stated),Potency,[1],inactive
same,Potency,[2],inactive
same,Potency,[3],inactive
Clc1ccc(N2CCN(Cc3c[nH]c4ncccc34)CC2)cc1,Potency,[1],inactive
same,Potency,[2],inactive
same,Potency,[3],inactive
CS(=O)(=O)c1ccc(-n2nc(C(F)(F)F)cc2-c2ccc(F)cc2)cc1,Potency,[1],inactive
same,Potency,[2],inactive
same,Potency,[3],inactive
same,Potency,[4],inactive
same,outcome,[5],inactive
same,Potency,[6],inactive
same,outcome,[7],inactive
CNCC[C@H](Oc1ccc(C(F)(F)F)cc1)c1ccccc1,Potency,[1],inactive
same,Potency,[2],inactive
same,Potency,[3],inactive
O=C(Nc1ccc2c(c1)CCN(Cc1ncn[nH]1)C2)c1ccccc1-c1ccc(C(F)(F)F)cc1,Potency,[1],inactive
same,Potency,[2],inactive
same,Potency,[3],inactive
same,Potency,[4],inactive
same,outcome,[5],inactive
same,Potency,[6],inactive
same,outcome,[7],inactive
COc1ccc(/C=C/C(=O)Nc2ccccc2C(=O)O)cc1OC,Potency,[1],inactive
same,Potency,[2],inactive
same,Potency,[3],inactive
same,Potency,[4],3.01 µM (active)
same,outcome,[5],inactive
same,Potency,[6],21.3 µM (active)
same,outcome,[7],inactive
CN(C)[C@@H]1C(=O)C(C(=O)NCN2CCCC2)=C(O)[C@@]2(O)C(=O)C3=C(O)c4c(O)cccc4[C@@](C)(O)C3C[C@@H]12 (some centres not stated),Potency,[2],inactive
COc1cc(OC)cc(-c2cc3cnc(N)nc3nc2NC(=O)NC(C)(C)C)c1,Potency,[1],inactive
same,Potency,[2],inactive
same,Potency,[3],inactive
CCCCCCCCCCCC(=O)[O][Sn]([CH2]CCC)([CH2]CCC)[O]C(=O)CCCCCCCCCCC,Potency,[2],inactive
O=C(Nc1cccc(C(=O)Nc2ccc(S(=O)(=O)O)c3cc(S(=O)(=O)O)cc(S(=O)(=O)O)c23)c1)Nc1cccc(C(=O)Nc2ccc(S(=O)(=O)O)c3cc(S(=O)(=O)O)cc(S(=O)(=O)O)c23)c1,Potency,[2],inactive
S=c1[nH]c2ccccc2s1,Potency,[2],inactive
O=C(Nc1ccc2[nH]ncc2c1)C1CCC1,Potency,[1],inactive
same,Potency,[2],inactive
same,Potency,[3],inactive
same,Potency,[4],inactive
same,outcome,[5],inactive
same,Potency,[6],inactive
same,outcome,[7],inactive
CN(C)c1nc2c(Br)c(Br)c(Br)c(Br)c2[nH]1,Potency,[2],inactive
CC1(C)S[C@@H]2[C@H](NC(=O)[C@H](N)c3ccccc3)C(=O)N2[C@H]1C(=O)O,Potency,[2],inactive
CCCCC1C(=O)N(c2ccccc2)N(c2ccc(O)cc2)C1=O (configuration not stated),Potency,[2],inactive
CCCCCCCCCCCCCCCC(=O)OC(C)C,Potency,[2],inactive
same,Potency,[3],inactive
CCOc1ccc2nc(S(N)(=O)=O)sc2c1,Potency,[2],inactive
same,Potency,[3],inactive
Cc1ccc2c(n1)Oc1ccc(C(C)C(=O)OCC(=O)N(C)C)cc1C2 (configuration not stated),Potency,[2],inactive
same,Potency,[3],inactive
same,outcome,[5],inactive
same,Potency,[6],inactive
same,outcome,[7],inactive
Cc1cc(O)c2ccccc2c1O,Potency,[3],inactive
COC(=O)C1=C(C)NC(C)=C(C(=O)OCC(C)=O)C1c1ccccc1[N+](=O)[O-] (configuration not stated),Potency,[3],inactive
CC1(C)S[C@@H]2[C@H](NC(=O)[C@H](NC(=O)N3CCN(S(C)(=O)=O)C3=O)c3ccccc3)C(=O)N2[C@H]1C(=O)O,Potency,[2],inactive
same,Potency,[3],inactive
same,Potency,[4],inactive
same,outcome,[5],inactive
same,Potency,[6],inactive

# Reference: PubChem BioAssay (NCATS)
